Compounds without any hit were thinned out: in the full panel of roughly 83,000, 20% have a hit.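 Negative percent growth values reflect cell death: -40 means 40% of the cells present at the start died, and -100 means all died.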 A number with no mark means an inactive call. Active and inactive are the calls of the source. The calls were made as follows: active = growth percent below 10; inactive = the rest.
Columns and labels:
Assay in all cases: NCI-60 one-dose screen, 48 h (100 = growth as untreated, 0 = no growth, -100 = all killed)
Conditions in all cases: 10 µM unless noted
BT-549 breast = system: BT-549 breast
MDA-MB-435 melanoma = system: MDA-MB-435 melanoma
SW-620 colon = system: SW-620 colon
MCF7 breast = system: MCF7 breast
HCT-116 colon = system: HCT-116 colon
HCC-2998 colon = system: HCC-2998 colon
KM12 colon = system: KM12 colon
T-47D breast = system: T-47D breast

Compound	growth (BT-549 breast)	growth (MDA-MB-435 melanoma)	growth (SW-620 colon)	growth (MCF7 breast)	growth (HCT-116 colon)	growth (HCC-2998 colon)	growth (KM12 colon)	growth (T-47D breast)
C=C1c2c(C)nn(-c3ccc(N)cc3)c2N(C)C23CC1C1(C)c4c(C)nn(-c5ccc(N)cc5)c4N(C)C(C)(CC12)C3 (stereo not given)	72.7%	70.4%	77.1%	24.8%	33.5%	85.8%	68.3%	–
O=C(CCCCCCCn1cc(-c2cccnc2)nn1)Nc1ccccc1-c1ccccc1	–	22.5%	20.6%	38.5%	0.699% (active)	38.1%	29.4%	28%
CCOC(=O)c1c(C)nc2c(c1N)/C(=C/c1ccc(OC)cc1)C(=O)N2Cc1ccc(F)cc1	–	-62.1% (active)	-58.9% (active)	-35.7% (active)	-85.4% (active)	-83.7% (active)	-59.7% (active)	-0.0776% (active)
CCCCCCCC/C=C\CCCCCCCC(=O)Oc1cccc2cccnc12	–	82.9%	59.4%	89.4%	32.2%	106%	104%	54.6%
NS(=O)(=O)c1cnccc1-n1ccc(=O)c(S(N)(=O)=O)c1	–	91.7%	97%	88.8%	92.5%	104%	93.3%	84.5%
C[C@@H]1C(=O)N(C[C@H](Cc2ccccc2)NC(=O)OCc2ccccc2)[C@]1(Cc1ccccc1)C(=O)OC(C)(C)C	–	76.9%	83.2%	61.1%	–	87.7%	70.3%	43.3%
C#C[C@]1(O)CC[C@H]2[C@@H]3CC=C4c5sc(N=C(N)N)nc5CC[C@]4(C)[C@H]3CC[C@@]21C	–	-55.9% (active)	-47.1% (active)	0.374% (active)	–	-15.9% (active)	-28.6% (active)	1.23% (active)
CCOc1ccc(S(=O)(=O)c2ccc(C)cc2)c2c1no[n+]2[O-]	–	91.4%	100%	83.1%	80.4%	100%	93.6%	56.4%
Clc1ccc(-c2nc(NCCc3ccccc3)nc3c(NCCc4ccccc4)cnn23)cc1	–	42.6%	33.5%	31.1%	28.6%	72.4%	70%	63.3%
Cc1nc2ccccc2c(/C=C/c2ccc(Cl)cc2)c1C(=O)/C=C/c1ccc(Cl)cc1	–	-51.4% (active)	-37.4% (active)	3.86% (active)	–	-74.7% (active)	-38.4% (active)	-15.3% (active)
O=C1C(Cl)C(c2ccccc2Cl)N1n1cnnc1 (stereo not given)	97.3%	103%	94.5%	97.4%	96.4%	98.4%	96.9%	–
CCC(O)(C(c1ccccc1)c1ccccn1)C(c1ccccc1)c1ccccn1 (stereo not given)	–	117%	120%	101%	99.4%	–	106%	92.3%
Cc1cc(NS(=O)(=O)c2ccccc2)c(OS(=O)(=O)c2ccccc2)cc1C	–	122%	107%	93.7%	96.1%	106%	107%	109%
CC(=O)c1ccc2c(c1)CCN2	–	111%	113%	98.3%	100%	–	110%	105%
Cc1cc2c(F)c(Oc3ncnc(Nc4ccc(N5C[C@@H](C)N[C@@H](C)C5)cc4)c3C#N)cc(F)c2[nH]1	–	19.9%	3.6% (active)	12.3%	–	84.1%	11.9%	-1.93% (active)
Fc1ccc(Nc2nc(Nc3ccc(-c4nc5ccccc5[nH]4)cc3)c3cn[nH]c3n2)cc1	–	90.3%	10.9%	4.38% (active)	–	82.9%	54.4%	12.1%
C[C@@H](C[C@H](CCOCc1cccnc1)c1ccccc1)c1cc2ccccc2o1	102%	103%	91.6%	106%	75.6%	101%	88%	–
NC(N)=N/N=C/c1ccc(Br)cc1	–	-33.1% (active)	16.8%	4.98% (active)	-26.3% (active)	56.7%	18.3%	-26.9% (active)
Cc1cc(C(c2ccccc2)c2ccccc2)ccc1NS(=O)(=O)c1ccccc1	–	114%	101%	88.3%	82.1%	104%	97.7%	85.6%
C[C@@H]1CC[C@@H]2[C@@H]1[C@H](OC(=O)c1ccc3ccccc3c1)[C@]1(C3CCCCC3)C[C@@H](OC(=O)CO)[C@@]2(C)O1	0.366% (active)	72.1%	65.1%	20.5%	28.3%	51.3%	54.2%	–
C=C(C)[C@@H]1CC[C@]2(C(=O)NCC(=O)O)CC[C@]3(C)[C@H](CC[C@@H]4[C@@]5(C)Cc6c([nH]c7ccccc67)C(C)(C)[C@@H]5CC[C@]43C)[C@@H]12	65.7%	87.1%	85%	81.4%	77.4%	98.4%	88.1%	–
O=C1NN(C(=O)c2ccc(O)cc2)C(c2ccccc2)=N/C1=C\c1cn(-c2ccccc2)nc1-c1ccccc1	94.7%	105%	110%	96%	95.7%	104%	98.1%	–
O=S(=O)(Nc1ccsc1-c1nc(-c2ccccc2)no1)c1cc(Cl)cc(Cl)c1	99.5%	88.9%	95.8%	92.4%	89.9%	104%	93.2%	–
COc1cc(NC(=O)c2cccc(-c3cc(=O)c4c(OC)c(OC)c(OC)cc4o3)c2)cc(OC)c1OC	27%	6.36% (active)	67%	34.3%	48.6%	74.1%	45.8%	–
C=C1c2c(C)nn(-c3ccc(O)cc3)c2N(C)C23C[C@@H]1C1(C)c4c(C)nn(-c5ccc(O)cc5)c4N(C)C(C)(C[C@H]12)C3 (stereo not given in full)	28.6%	18.7%	31.2%	5.99% (active)	8.9% (active)	44.9%	21.2%	–
O=C(NCc1cccnc1)c1cc(-c2csc3c(=O)cc(N4CCOCC4)oc23)cc2c1OCCO2	54.3%	32.9%	46.9%	8.29% (active)	45.2%	41.8%	48.9%	–

— PubChem BioAssay (NCI)
